Rows were chosen to be rich in hits. Some 6.5% of all compounds tested hit in one or more screens of this group.
Vaccinia Venus = inhibitors of vaccinia virus (Venus reporter); Vaccinia virus Venus reporter expression, fluorescence; Potency, µM (titrated, usually from 36.5 µM), inactives show top-dose activity change, negative = inhibition, most hits filed as inhibitors; 330,000 compounds, 0.46% hits; AID 720580; calls by dose curve; tested in A549 cells; note: potency is the fitted concentration of half-maximal effect; nearly all actives have a fitted effect of over 30% in size
VACV mCherry inh = vaccinia inhibition (mCherry reporter); Vaccinia virus mCherry reporter infection, fluorescence; Potency, µM (titrated, usually from 36.5 µM), for the others: top-dose activity change, negative = inhibition, hits mostly inhibitors; 310,000 compounds, 0.63% hits; AID 720579; calls by dose curve; tested in A549 cells; note: potency is the fitted concentration of half-maximal effect; nearly all actives have a fitted effect of over 35% in size
HCMV inh = human cytomegalovirus inhibition | activity change, negative = inhibition, % at 57.5 µM | HFF cells, HCMV-luciferase reporter, 72 h; hits give low values | AID 1259415 | 410,000 compounds, 4.5% hits; in the data active = activity change below about -60%; inconclusive = no clear call, values can overlap the other calls; inactive = above about -39%
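Human foreskin fibroblasts infected with luciferase-reporter HCMV at MOI 1 PFU/cell, compounds at two doses. Luciferase measured 72 h post infection; normalized to buffer-only basal and Salinomycin (10uM) controls.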
MARV entry inh = Marburg virus entry inhibition; AID 540276; Marburg virus pseudotyped entry inhibition, cell reporter; 300,000 compounds, 1.8% hits; Potency, µM (top dose mostly 37.8 µM), for inactives: top-dose activity change, negative = inhibition, hits mostly inhibitors; calls by dose curve; tested in HEK293 cells; note: potency is the fitted concentration of half-maximal effect
Lassa entry inh = blocks Lassa virus binding to or entry into cells; Lassa virus pseudotype entry inhibition, cell reporter; Potency, µM (series often up to 37.9 µM), for the others: at the highest dose activity change, negative = inhibition, actives largely listed as inhibitors; 300,000 compounds, 1.2% hits; AID 540256; calls by dose curve; tested in HEK293 cells; note: potency is the fitted concentration of half-maximal effect; nearly all actives have a fitted effect of over 50% in size
FMDV inh = antivirals against foot and mouth disease virus; Potency, µM (doses to about 57.9 µM), without a hit: top-dose activity change, negative = inhibition, usual class: inhibitors; AID 1159524; FMDV antiviral cell-based qHTS; 410,000 compounds, 1.2% hits; calls by dose curve; tested in HEK293T cells; note: read-out not given here; potency is the fitted concentration of half-maximal effect; nearly all actives have a fitted effect of over 45% in size
* hit, by the source's call; i = inactive; ? = inconclusive; · = not tested or not shown; + = active, no number; ! = a repeat was not active; [ ] = remark or other dose. % is set by controls: 0 for no effect and ±100 for the full control effect.

SMILES | Vaccinia Venus | VACV mCherry inh | HCMV inh | MARV entry inh | Lassa entry inh | FMDV inh
COc1ccc2c(c1)[C@@H](NC(=O)OCc1ccccc1)[C@H](C)[C@@H](c1ccccc1)N2Cc1ccccn1 | · | · | -27 | · | · | ·
Cc1ccc(NC(=O)CN(C)S(=O)(=O)c2ccc3c(c2)n(C)c(=O)c(=O)n3C)cc1C | -10% | -2% | -5 | -4%[46.1 µM] | -10%[46.1 µM] | -2%
COc1ccc(C(=O)C(/C=N/O)=N/Nc2ccc(F)cc2)cc1 | -17% | i | 10 | -4%[46.1 µM] | 4% | -8%
Cc1ccc(NC(=O)C2CCN(S(=O)(=O)c3ccc4[nH]c(=O)ccc4c3)CC2)cc1C | -5% | -8% | 70 | · | 6%[46.1 µM] | -15%
CS(=O)(=O)N(Cc1ccccc1)c1ccc(C(=O)N2CCN(c3cccc(Cl)c3)CC2)cc1 | · | · | -29 | 13µM* | ? | ?
C[C@H](NC(=O)/C(C#N)=C/c1ccc(O)c(O)c1)c1ccccc1 | · | · | · | ? | ? | 54%
CCN(CC)C(=O)c1sc2c(c1C)c(=O)n(CCc1ccccc1)c(=O)n2Cc1cccc(Cl)c1 | -25% | -29% | ? | · | 6.3µM* | ?
C[C@@H]1NS(=O)(=O)c2c(F)cccc2O[C@@H]1c1ccccc1 | · | · | -4 | · | · | ·
O=c1[nH]c2ccccc2n1C1CCN(C(c2cccc3ccccc23)c2nnnn2-c2ccc3c(c2)OCCO3)CC1 (centres undefined) | -12% | 0% | -76* | · | · | ?
Clc1ccc2c(ccc[n+]2CCC2CCCCC2)c1 | -18% | 22% | · | · | · | ·
CCC1CCCCN1CCCNC(=O)Cn1nc(-c2ccc(C)cc2)ccc1=O (centres undefined) | -11% | -3% | -71* | ? | -5% | ·
C=CCN(c1ccccc1)S(=O)(=O)c1cccc(C(=O)Nc2ncccc2O)c1 | 1% | -17% | · | 0%[46.1 µM] | ? | -5%
Nc1nc(NCc2ccc(Cl)cc2)c2[nH]cnc2n1 | -12% | -13% | · | · | · | ·
NC1=NN=C(c2ccc3c(c2)OCCO3)CS1 | -18% | -15% | 47 | 11µM* | 7.1µM* | 11µM*
CCN(CC)c1cc2c(cc1F)c(=O)c(S(=O)(=O)c1cccc(C)c1)cn2C | -14% | i | -64* | · | -2%[46.1 µM] | 5%
CCC(c1nnnn1-c1ccc2c(c1)OCCO2)N1CCC(n2c(=O)[nH]c3ccccc32)CC1 (centres undefined) | -11% | 6% | ? | · | · | ?
C#Cc1ccc(NC(=O)C2(C)CCN2C(=O)Cc2ccc(C(C)(C)C)cc2)cc1 (centres undefined) | -10% | i | -83* | · | · | ?
COc1ccc(OC)c(CCNC(=O)C(C)n2nc(C)c3c(C)n(-c4ccc(C)cc4)nc3c2=O)c1 (centres undefined) | -28%[7.34 µM] | -22%[7.34 µM] | -77*! | · | -16%[46.1 µM] | 3.5µM*
CC(=O)N1c2ccc(S(=O)(=O)N3CCCC(C(=O)Nc4ccc(F)cc4)C3)cc2CC1C (centres undefined) | ? | -23% | -68* | · | · | ?
Cc1ccc(S(=O)(=O)/C=C/C#N)cc1 | -11% | i | · | ? | 2.3µM* | -7%
Cc1nn2c(N3CCN(C)CC3)cc(C(C)(C)C)nc2c1-c1ccccc1 | -3% | i | -67* | 10µM* | ? | ?
COc1ccc2c(C(=O)CCl)c[nH]c2c1 | · | · | -101* | · | · | 35µM*
CCOc1ccc(Nc2cc(C)nc3c(C)cccc23)cc1 | -17% | -19% | -76* | 0.89µM* | -29% | -22%
Cc1cccc(N/C(N)=N/c2nc3c(c(=O)[nH]2)CCCC3)c1 | · | · | 8 | -45% | 4% | 4%
COc1ccc(/C=C2\SC(=S)N(CCCC(=O)Nc3ccc(O)cc3)C2=O)cc1 | 0% | ? | + | · | · | 2%
SMILES | Vaccinia Venus | VACV mCherry inh | HCMV inh | MARV entry inh | Lassa entry inh | FMDV inh
CCOC(=O)C1(CCOc2ccccc2)CCN(Cc2cccc3c2OCO3)CC1 | -18% | -8% | -38 | ? | ? | ?
Cc1cccc(-c2noc(-c3cc(C(C)C)[nH]n3)n2)c1 | -9%[7.34 µM] | -16%[7.34 µM] | 39 | · | 14%[46.1 µM] | -6%
COc1ccc(CN(C)C(=O)c2cccc(NC(=O)CC3SC(N4CCCCC4)=NC3=O)c2)c(OC)c1 (centres undefined) | -22% | ? | -77* | 10µM* | 7.1µM* | 20µM*
O=C(/C=C/c1ccc(Cl)cc1Cl)Nc1ccc(CN2CCOCC2)cc1 | · | · | -86* | · | · | ?
COc1nc(-c2ccccc2)ccc1-c1noc(-c2cccnc2)n1 | · | · | -104* | 0% | 32% | 3%
CCCCn1c(NS(=O)(=O)c2ccccc2)c(C(=O)OCC)c2nc3ccccc3nc21 | -10% | -12% | ? | 4.6µM* | ? | 0%

Bioassay records as filed in PubChem.
